Laboratory results published in PubChem BioAssay (Tox21).
Inconclusive results are not listed. Activity calls are given as the source filed them. Calls come from the whole dose curve; as a rule, active = well fitted inhibition curve with a large enough effect in the repeat runs; inconclusive = weak or mixed curves; inactive = no such curve, though single readings can be large or run the other way.

Target: Cytochrome P450 3A4 (Homo sapiens) (UniProt P08684)
Experiment: Cytochrome P450 Family 3 Subfamily A Member 4 (CYP3A4) small molecule antagonists: luciferase reporter qHTS assay (AID 1671201); note: nearly all actives have a fitted effect of over 50% in size
Details: P450-Glo CYP3A4 enzyme, luciferin luminescence, 1 h; series mostly up to 115 µM; activity change, negative = inhibition: at the top concentration
Procedure, shortened: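 Proluciferin-to-luciferin conversion by CYP3A4, NADPH-regenerated, 1 h RT; luminescence read as RLU. Ketoconazole as control.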
% is set by controls: 0 for no effect and ±100 for the full control effect; potency is the fitted concentration of half-maximal effect.

Sequence of Cytochrome P450 3A4 (Homo sapiens) (P08684 whole entry, looked up): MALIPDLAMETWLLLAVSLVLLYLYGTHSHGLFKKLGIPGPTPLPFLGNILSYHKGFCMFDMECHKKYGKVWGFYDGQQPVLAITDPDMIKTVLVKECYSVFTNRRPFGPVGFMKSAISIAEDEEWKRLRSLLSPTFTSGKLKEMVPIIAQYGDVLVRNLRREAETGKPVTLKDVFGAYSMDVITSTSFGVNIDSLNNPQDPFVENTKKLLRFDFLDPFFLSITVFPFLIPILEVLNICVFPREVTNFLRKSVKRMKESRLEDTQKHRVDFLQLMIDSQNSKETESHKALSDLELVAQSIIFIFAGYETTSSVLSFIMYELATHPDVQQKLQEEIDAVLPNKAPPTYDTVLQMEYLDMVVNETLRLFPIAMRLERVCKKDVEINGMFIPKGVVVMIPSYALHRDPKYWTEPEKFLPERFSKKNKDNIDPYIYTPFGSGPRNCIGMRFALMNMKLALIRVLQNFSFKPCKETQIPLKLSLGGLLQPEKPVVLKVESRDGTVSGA

Structure (SMILES)	activity change, negative = inhibition	Potency
O=C(Cl)c1ccc(Cl)cc1	37.3% (inactive)	
Fc1cccc(Cl)c1CCl	6.98% (inactive)	
Cc1ccc(OP(=O)(Oc2ccccc2)Oc2ccccc2)cc1	-47.7% (inactive)	
Nc1ccc(Cc2ccc(N)c(Cl)c2)cc1Cl		3.44 µM (active)
O=[N+]([O-])c1cc([N+](=O)[O-])c2ccccc2c1	5.14% (inactive)	
CC(C)(O)c1cnn2c(-c3ccc(F)c(-c4c(F)cccc4C#N)c3)cnc2n1		35.6 µM (active)
COc1ccc([N+](=O)[O-])cc1O	0.686% [at 52.9 µM] (inactive)	
FC(F)(F)c1cccc(C2=CCN(CCc3ccc4ccccc4c3)CC2)c1	114% [at 52.9 µM] (inactive)	
N#CCCC(Br)(C#N)CBr (configuration not stated)	-31.3% (inactive)	
N#C/C=C/c1ccccc1	6.23% (inactive)	
N#CCCO	0% (inactive)	
CCOP(=S)(OCC)SCCS(=O)(=O)CC		1.59 µM (active)
COc1cc(C=O)cc2c1[C@H](COC(N)=O)[C@]1(OC(C)=O)ON2C[C@H]2[C@@H]1N2C(C)=O	-21.7% (inactive)	
CCCCCCCCCCCCCCCC[N+](C)(C)C	-11% [at 52.9 µM] (inactive)	
O=c1ssc(Cl)c1Cl		63.3 µM (active)
ClCc1ccc(Cl)cc1Cl	10.9% (inactive)	
[Hg+2].[I-].[I-]		2.24 µM (active)
O=c1[nH]c2ccccc2n1C1CCN(CCCC(c2ccc(F)cc2)c2ccc(F)cc2)CC1	338% (inactive)	
COc1cc(N)c(Cl)cc1C(=O)NC1CN2CCC1CC2 (configuration not stated)	1.82% [at 52.9 µM] (inactive)	
COC(=O)N(C(=O)N1CO[C@@]2(C(=O)OC)Cc3cc(Cl)ccc3C2=N1)c1ccc(OC(F)(F)F)cc1		2.44 µM (active)
COc1ccc(OC)c(C=O)c1	-7.58% (inactive)	
CC(C)(C)C(O)C(Oc1ccc(-c2ccccc2)cc1)n1cncn1 (configuration not stated)		0.448 µM (active)
